Here are results for 39 compounds from PubChem BioAssay (NCI).

Several values for one entry are separate records, joined by “and”; a condition that tells them apart may be missing. Equal entries are not always repeated. This is part of a sample that, as a whole, favours compounds with a hit. Of some 83,000 tested, about 20% had one in any assay.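 96-well plates, one dose, 48 hours. Percent growth reported; active if below 10.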 Some structures have more than one record in an assay (separate samples or runs), and their calls can disagree. Activity calls are given as the source filed them.

For the test, the system named is HL-60(TB) leukemia. Put plainly: NCI-60 one-dose screen, 48 h (100 = growth as untreated, 0 = no growth, -100 = all killed). Particulars: 10 µM unless noted.
With `c1cnc2[nH]cc(-c3csc(-c4cn(CCCN5CCOCC5)c5ccccc45)n3)c2c1`, the growth was 35.8% (inactive). On to `C=CCNc1nnc(C)s1`, for which the growth is 139% (inactive).

In the case of `CCN(CC)CCc1nc(-c2ccccc2)no1`, the growth is 104% (inactive). As for `CC(=O)N(C)c1ccc(Nc2cc(C)[nH]c3ccc4ncnc4c23)cc1`, the growth is 21.3% (inactive). On to `COc1ccc(C(=O)Nc2ncc(Cc3ccc(F)cc3)s2)cc1`, for which the growth is -2.26% (active). The value for `CC1(C)CCC(S(=O)(=O)c2ccc3c(c2)/C(=N\O)c2cc(S(=O)(=O)N4CCC(O)(c5cccc(C(F)(F)F)c5)CC4)ccc2-3)CC1` was -67.5% (active); that for `CSc1n(Cc2ccc3ccccc3c2)c(C)c[n+]1Cc1ccc2ccccc2c1` was -45% (active); that for `O=C(O)CCCCCCCCCCCCCCC(=O)O` was 102% (inactive). As to `Cn1c2ccccc2c2nn(C(=O)c3ccccc3)c(=O)nc21`, the growth was 110% (inactive).

`O=C(c1ccccc1)C(CN1CCCCC1)c1ccccc1` (centres undefined): the growth was -43.7% (active). As for `Cc1cccc(C)c1NC(=O)CSC(=S)N1CCCCC1`, the growth was 73.2% (inactive). With `CCCCn1c(=O)c(C2CNC(=O)c3ccccc3N2)cc2ccccc21` (centres undefined), the growth was 96.7% (inactive). Turning to `COc1ccc(-c2nn(-c3cccc(Cl)c3)cc2-c2c(C#N)c(=O)n3[nH]c(-c4ccccc4)nc3c2C#N)cc1`, the growth was 79.9% (inactive). The value for `OCc1c(-c2ccccc2)nc2sccn12` was 130% (inactive); that for `NS(=O)(=O)c1cnccc1Oc1cccc2cccnc12` was 89.5% (inactive); that for `CC#Cc1nc2ccccc2c(=O)[nH]1` was 11.4% (inactive).

On to `CN1CCN(CC(=O)N(C)c2ccc(N=C(c3ccccc3)c3c(O)[nH]c4ccc(C#N)cc34)cc2)CC1`, for which the growth is 14.9% (inactive). The value for `CCn1cc(C(=O)N/N=C/c2cccs2)c(=O)c2cc(F)c(N3CCNC(C)C3)c(F)c21` (centres undefined) was 105% (inactive); that for `CC(C)CCC[C@@H](C)[C@H]1CC[C@H]2[C@@H]3CC=C4C[C@@H](C(C(=O)O)C(=O)O)CC[C@]4(C)[C@H]3CC[C@]12C` was -44.4% (active); that for `Cn1cc(-c2csc(-c3ccc(Cl)cc3)n2)c2cccnc21` was 7.96% [100 µM] (active). Turning to `O=C(O)c1ccc2c(c1)CCC2`, the growth was 68.3% (inactive). In the case of `O=C(Nc1cccc(Cl)c1)c1cc2ccccc2cc1O`, the growth was 5.85% (active) and -13.6% (active). `O=[N+]([O-])c1ccc(Cl)c(S(=O)(=O)O)c1`: the growth is 96.4% (inactive). Consider `O=c1cc(-c2cccnc2)oc2c1ccc1ccccc12`, for which the growth is 83.4% (inactive). Turning to `C=C1C(=O)O[C@H]2[C@H]1CC/C(COC(=O)CCC(=O)OC/C1=C/CC[C@@]3(C)O[C@H]3[C@H]3OC(=O)C(=C)[C@@H]3CC1)=C\CC[C@@]1(C)O[C@@H]21`, the growth was -41.9% (active).

Regarding `Oc1c(Cl)cc(Cl)c(Cl)c1CNCCNCc1c(O)c(Cl)cc(Cl)c1Cl`, the growth is -10.5% (active).

For the compound `O=C(c1cc2ccccc2o1)c1nn(-c2ccccc2)/c(=N/N=Cc2cn(-c3ccccc3)nc2-c2cc3ccccc3oc2=O)s1`, the growth was 98.2% (inactive). The value for `CCOC(C)(c1ccc(Cl)cc1)C1CCNCC1` (centres undefined) was 86.1% (inactive); that for `O=C(c1nn(-c2ccccc2)c2c1CC(NCc1ccc(F)cc1)CC2)N1CCCCC1` (centres undefined) was 86.6% (inactive). In the case of `COc1ccccc1Nc1nc2c(s1)C1=CC[C@H]3[C@@H]4CC[C@H]([C@H](C)CCCC(C)C)[C@@]4(C)CC[C@@H]3[C@@]1(C)CC2`, the growth was 102% (inactive). The value for `O=C(Nc1cccc(C2=NCCN2)c1)c1ccc(OCCCOc2ccc(C(=O)Nc3cccc(C4=NCCN4)c3)cc2)cc1` was -27.3% (active); that for `COc1cc(C2CC(c3cc(OC)c(OCCCOc4ccc(-n5c(/C=C/c6ccccc6)nc6ccccc6c5=O)cc4)c(OC)c3)=NO2)cc(OC)c1OC` (centres undefined) was 119% (inactive); that for `CCN1CCN(c2cc(C)nc(N(CCCNc3ccnc4cc(Cl)ccc34)Cc3cccs3)n2)CC1` was -50.3% (active). Take `COc1cc(C(=O)/C=C/c2c(C)n([O-])c3ccc(C(F)(F)F)cc3[n+]2=O)cc(OC)c1OC`: the growth was 69% (inactive). Regarding `CN(C)CCOC1(Cc2ccc(Cl)cc2Cl)CCC(C(C)(C)C)CC1` (centres undefined), the growth was 43.9% (inactive) and 9.21% (active).

Consider `CS(=O)(=O)c1ccc(-c2cnn3ccc(-c4cccc(S(=O)(=O)C5CC5)c4)nc23)cc1`, for which the growth was 24.3% (inactive).

Take `Cc1[nH]c2ccc(F)cc2c1CCNC(=O)C1CCN(C(=O)c2ccccc2)CC1`: the growth was 102% [25 µM] (inactive). Turning to `COC(=O)/C=C1/SC(=Nc2ccc(C)cc2)N(CCc2c[nH]c3ccc(O)cc23)C1=O`, the growth was 49.3% (inactive).

For the compound `CCC(C)CC(C)C(=O)c1c(O)ccn(OC)c1=O` (centres undefined), the growth was 94.6% (inactive).
